Results from PubChem BioAssay AID602346 (Broad Institute, 2012).
In all, about 340,000 compounds went through this assay and about 1,200 (0.35%) were called active. The entries come from a sample that favours actives as a whole. A number with no mark means an inactive call. Cut-off read from the data, not from the text of the source: active = inhibition above about 50% (passing the limit was not always enough); inconclusive = no clear call, values can overlap the other calls; inactive = below about 31%.

Assay: blockers of Vif multimerization in cells – imaging, HEK293T, single point, primary screen (AID 602346)
Conditions: Vif self-association by quenched fluorescence, 24 h, at 7.49 µM, active compounds read high

Q: For Cc1nccn1-c1ccc(NC(=O)[C@H]2O[C@@H](n3cnc4c(N)ncnc43)[C@H](O)[C@@H]2O)cc1, which inhibition is on record?
A: 14.6%

Q: Which inhibition does the source give for COc1ccc(-c2nc3cnccn3c2NC2CCCCC2)cc1-c1cccc(Cl)c1 here?
A: 51.8% (active)

Q: With CC(C)n1cnc2c(NCc3ccccc3)cc(OCC3CCN(C)CC3)cc21 as the compound, how does the inhibition read?
A: 78.2% (active)

Q: For COc1ccc(NC(=O)C2Cc3c(-c4ccc5c(c4)OCO5)ccnc3O2)cn1 (centres undefined), which inhibition is on record?
A: -5.58%

Q: Which inhibition does the source give for Cc1cc(Cl)ccc1-c1nc(NCCN(C)C)nc2ccsc12 here?
A: -1.21%

Q: Which inhibition does the source give for CC(C)C[C@H]1CNC(=S)N1C[C@H]1CCCN1C[C@H](Cc1ccc(O)cc1)N1C[C@H](Cc2ccc(O)cc2)N(CC2CCCCC2)C1=S here?
A: 5.91%

Q: For CCCc1ccc(OCc2ccc(C(=O)N/N=C/c3cccc([N+](=O)[O-])c3)o2)c(OC)c1, which inhibition is on record?
A: 53.7% (active)

Q: Which inhibition does the source give for O=C(c1ccco1)N1CCN(C(=O)C2c3ccccc3Oc3ccccc32)CC1 here?
A: 2.39%

Q: With NS(=O)(=O)c1ccc(-c2ccc(/C=C3\SC(=O)NC3=O)o2)cc1 as the compound, how does the inhibition read?
A: 55.8% (active)

Q: Which inhibition does the source give for Cc1cccnc1C(NC(=O)C1CCN(Cc2ccc(Cl)c(Cl)c2)CC1)c1ccc(Cl)cc1 (centres undefined) here?
A: 11.5%

Q: For O=C(NCc1cccnc1)c1cc(C2CCCCN2C(=O)CCc2ccccc2)on1 (centres undefined), which inhibition is on record?
A: -0.0335%

Q: Which inhibition does the source give for NC(Cc1ccccc1)c1csc(Nc2cc(Oc3ccccc3)ncn2)n1 (centres undefined) here?
A: -3.02%

Q: For COc1ccccc1N1CCN(Cc2cc(OC)c3c(c2)OCO3)CC1, which inhibition is on record?
A: -1.02%

Q: Which inhibition does the source give for C=C(C)C(=O)O[C@H]1C/C(C)=C\C(=O)/C=C(\C)[C@H](O)[C@@H]2OC(=O)C(=C)[C@@H]21 here?
A: 136% (active)

Q: With O=C1C=C(NS(=O)(=O)c2ccccc2)C(=O)c2ccccc21 as the compound, how does the inhibition read?
A: 5.11%

Q: With Cc1ccccc1C1=NC(C(F)(F)F)(C(F)(F)F)c2c(n(-c3ccc(F)cc3)c(=O)[nH]c2=O)N1 as the compound, how does the inhibition read?
A: -7.19%

Q: With COc1ccc(C(c2nnnn2C2CCCC2)N2CCN(C/C=C/c3ccccc3)CC2)cc1 (centres undefined) as the compound, how does the inhibition read?
A: 16.8%

Q: With CCN(CC)CCCC(C)n1c2nc(=O)[nH]c(=O)c-2nc2cc(Cl)ccc21 (centres undefined) as the compound, how does the inhibition read?
A: 128% (active)

Q: Which inhibition does the source give for CC(C)Nc1nc(NCCOc2ccccc2Cl)c2sccc2n1 here?
A: -13.3%

Q: Which inhibition does the source give for COc1ccc(NC(=O)C2=C(C)NC(=O)NC2c2ccccc2[N+](=O)[O-])cc1 (centres undefined) here?
A: -2.26%

Q: For COc1ccc(NC(=O)c2cn(-c3ccccc3)nc2SC)cc1, which inhibition is on record?
A: -9.63%

Q: Which inhibition does the source give for C[C@@H]1CN([C@H](C)CO)S(=O)(=O)c2ccc(C#C[C@@H](C)O)cc2O[C@@H]1CN(C)Cc1ccc(-c2ccccc2)cc1 here?
A: -0.002%

Q: Which inhibition does the source give for C=CCn1nc(C(=O)OCC)cc1-c1sc(NC(=O)c2ccccc2)nc1C here?
A: -3.36%

Q: Which inhibition does the source give for Cc1nc2c(OCc3cccc(Cl)c3)cccn2c1N(C)CC1CC1 here?
A: -11.2%

Q: For COc1ccc(CC(N)c2csc(NC(=O)NC(c3ccccc3)c3ccccc3)n2)cc1 (centres undefined), which inhibition is on record?
A: 2.09%

Q: Which inhibition does the source give for COC(=O)NNC1=CC(=O)CC(C)(C)C1 here?
A: 7.17%

Q: With CC[C@]1(O)C[C@@H]2CN(CCc3c([nH]c4ccccc34)[C@@](C(=O)OC)(c3cc4c(cc3OC)N(C)[C@H]3[C@@](O)(C(=O)OC)[C@H](OC(C)=O)[C@]5(CC)C=CCN6CC[C@]43[C@@H]65)C2)C1 as the compound, how does the inhibition read?
A: 79.8% (active)

Q: With Cc1cccc(C(=O)NC2CCN(CC(=O)Nc3cccc(Cl)c3)CC2)c1 as the compound, how does the inhibition read?
A: -0.446%

Q: With COc1cc(OC)cc(C(=O)N[C@H](C(=O)NNC(=O)c2ccc(Br)cc2)C(C)C)c1 as the compound, how does the inhibition read?
A: 1.45%

Q: With O=C(c1ccc(N2CCCC2=O)cc1)N1CCN(c2ccc(C(F)(F)F)cc2[N+](=O)[O-])CC1 as the compound, how does the inhibition read?
A: -4.95%

Q: For Oc1cccc2cc(-c3ccncc3)cnc12, which inhibition is on record?
A: 11.1%

Q: Which inhibition does the source give for COc1ccc(CN(C)C(=O)Cc2ccsc2)c(OC)c1OC here?
A: -9.61%

Q: Which inhibition does the source give for CC1CCN(c2ccc3c(c2)S(=O)(=O)c2cc(C(=O)O)ccc2C3=O)CC1 here?
A: -0.214%

Q: Which inhibition does the source give for O=C(COC(=O)c1ccc(O)cc1)Nc1nccs1 here?
A: 2.05%

Q: For CC(C)N(C(=O)[C@H]1C[C@H](CC(=O)NCCC2=CCCCC2)C(=O)N2CCc3c([nH]c4cc(CCC(=O)N(C)C)ccc34)[C@]12C)C(C)C, which inhibition is on record?
A: 0.666%

Q: With Cc1cccc(C)c1Cn1c(C)c(C(=O)NCc2cccc(Cl)c2)sc1=O as the compound, how does the inhibition read?
A: -0.663%

Q: For CCCCN(C=O)c1c(CC)nc2c(OCCC3CCCCC3)cccn12, which inhibition is on record?
A: -3.38%

Q: With CCOC(=O)C1=CCC(c2ccc(F)cc2)N(S(=O)(=O)c2ccc(C)cc2)C1 (centres undefined) as the compound, how does the inhibition read?
A: 24.4%

Q: Which inhibition does the source give for CC(=O)Oc1ccc(Cn2c(C)c(C(=O)NCc3ccc(C#N)cc3)sc2=O)cc1 here?
A: 1.95%

Q: For C[C@H]([C@@H](O)[C@@H](O)[C@@H](C)C(C)(C)C)[C@H]1CC[C@H]2C3CC[C@H]4C[C@H](OS(=O)(=O)O)[C@@H](OS(=O)(=O)O)C[C@]4(C)[C@H]3CC[C@]12C (some centres undefined), which inhibition is on record?
A: 9.95%

Q: With O=CNc1cc(-c2ccc(C(=O)N3CCOCC3)cc2)cn2c(-c3ccc(F)cc3)cnc12 as the compound, how does the inhibition read?
A: 6.34%

Q: Which inhibition does the source give for COc1ccc(/C=C/C(=O)c2c(O)cc(OC)cc2OC)cc1 here?
A: -16.7%

Q: Which inhibition does the source give for CC(=O)Nc1cccc(-c2cc(NC(C)=O)c3ncc(-c4ccccc4)n3c2)c1 here?
A: 18.3%

Q: For COc1ccc(NC2CCCN(C(=O)c3ccccc3-c3ncc[nH]3)C2)cc1 (centres undefined), which inhibition is on record?
A: 10.8%

Q: Which inhibition does the source give for COc1cccc(CNc2nc(NCc3ccccc3OC)nc3ccsc23)c1 here?
A: -2.52%

Q: With COc1ccc(-c2nc3cnccn3c2NC(C)(C)CC(C)(C)C)cc1O as the compound, how does the inhibition read?
A: -5.81%

Q: For CC(Oc1cccc(NC(=O)c2cccs2)c1)C(=O)c1ccccc1 (centres undefined), which inhibition is on record?
A: 12.5%

Q: For CCN1C(=O)c2cccc3c(S(=O)(=O)Nc4ccccc4O)ccc1c23, which inhibition is on record?
A: 112% (active)

Q: Which inhibition does the source give for Cc1ccc(CNC(=O)c2cccc3c2C(=O)c2ccc(N4CCC(C)CC4)cc2S3(=O)=O)cc1 here?
A: 111% (active)

Q: With Cc1cc2cc3n(c2nn1)N=C(Cl)CC3 as the compound, how does the inhibition read?
A: 29.1%

Q: With CCc1cc(-c2nnn(CCC3COCCO3)c2CC)ccc1-c1cn(Cc2ccc3ccccc3c2)nn1 (centres undefined) as the compound, how does the inhibition read?
A: -19.8%

Q: For CCc1nc2c(OCCC3CCCCC3)cccn2c1N(C)C(=O)c1ccco1, which inhibition is on record?
A: 3.23%

Q: With O=C(COC(=O)c1ccccc1)Nc1cccc(S(=O)(=O)N2CCOCC2)c1 as the compound, how does the inhibition read?
A: 6.23%

Q: Which inhibition does the source give for NC(Cc1ccc(F)cc1)c1csc(Nc2nncc3ccccc23)n1 (centres undefined) here?
A: -17.9%
